# Data reported in PubChem BioAssay.
# Activity calls are given as the source filed them.
# Columns and labels:
# [1] = test system: Human papillomavirus type 1a protein E7 (residues 44-93); experiment: small molecules binding HPV E7 44-93 – biochemical, small-molecule microarray, residues 44-93, 635 nm fluorescence, primary screen (AID 1108); conditions: fluorescence 635 nm, higher = more signal;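 note: E7 fragment applied at 1 µg/mL in TBST for 1 h at 4 C; score combines spot fluorescence with its signal to noise ratio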
# [2] = hepatitis C replication reporter changes, two-sided – Huh7 cells, luciferase reporter, HCV replication inhibitor project, primary screen (AID 1109); conditions: Huh7 HCV replicon luciferase reporter, 48 h; higher = more signal;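 note: huh7 hepatoma cells harbouring a luciferase neomycin HCV replicon reporter; luciferase luminescence as measure of HCV replicon replication; test concentration not given here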
# [3] = target: Left-right determination factor 2 (Homo sapiens) (UniProt O00292); experiment: small molecules binding LEFTY2 protein – biochemical, small-molecule microarray, 635 nm fluorescence scan, primary screen (AID 1110); conditions: higher = more signal
# Left-right determination factor 2 (Homo sapiens), sequence (O00292 whole entry, looked up): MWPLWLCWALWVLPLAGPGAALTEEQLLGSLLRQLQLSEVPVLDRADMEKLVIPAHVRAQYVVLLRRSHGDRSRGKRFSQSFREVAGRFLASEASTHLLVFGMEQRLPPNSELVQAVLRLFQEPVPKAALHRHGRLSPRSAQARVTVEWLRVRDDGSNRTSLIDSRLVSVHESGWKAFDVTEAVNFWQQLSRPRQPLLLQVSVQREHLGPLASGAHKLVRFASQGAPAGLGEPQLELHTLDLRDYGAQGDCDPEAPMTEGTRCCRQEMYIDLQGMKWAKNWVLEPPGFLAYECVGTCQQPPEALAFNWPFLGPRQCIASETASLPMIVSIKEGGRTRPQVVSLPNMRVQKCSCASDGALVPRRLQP
# [4] = target: Calmodulin-1 (Homo sapiens) (UniProt P0DP23); experiment: small molecules binding calmodulin-1 with EGTA – biochemical, small-molecule microarray, Cy5-labelled CALM1, profiling panel (AID 1111); conditions: Cy5-CALM1 binding fluorescence, higher = more signal;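 note: labelled calmodulin applied in Tris saline Tween buffer holding calcium plus EGTA and DTT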
# [5] = target: Calmodulin-1 (Homo sapiens) (UniProt P0DP23); experiment: small molecules binding Ca-loaded calmodulin-1 – biochemical, small-molecule microarray, Cy5-labelled CALM1, plus calcium, artefact control for SMM control-protein annotation, profiling panel (AID 1112); conditions: Cy5-CALM1 binding fluorescence, higher = more signal;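 note: score merges spot fluorescence with signal to noise from triplicate slides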
# [6] = probe aWnt5a binding to arrayed compounds – biochemical, biotinylated probe, 635/667 nm fluorescence, primary screen (AID 1113); conditions: small-molecule microarray, higher = more signal;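 note: score merges 667 nm fluorescence intensity with signal-to-noise per printed feature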
# [7] = probe aShh binding to arrayed compounds – biochemical, biotinylated probe, 635/667 nm fluorescence, primary screen (AID 1114); conditions: small-molecule microarray, higher = more signal;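 note: probe is biotin-labelled aShh protein from a stem cell growth factor screen; measures binding of labelled protein to compounds printed on the slide; score merges feature fluorescence at 667 nm with signal-to-noise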
# [8] = probe aNog binding to arrayed compounds – biochemical, biotinylated probe, 635/667 nm fluorescence, primary screen (AID 1115); conditions: small-molecule microarray, higher = more signal;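 note: probe is biotinylated aNog protein used at 0.15 µg/mL for 1 h at 4 C; z-score combines 667 nm fluorescence of each spot with its signal to noise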
# [9] = target: Torsin-1A-interacting protein 1 (Homo sapiens) (UniProt Q5JTV8); experiment: compound microarray binding of lysate hLAP1 – cell lysate, small-molecule microarray, COS7 lysate, 635/667 nm fluorescence, primary screen (AID 1116); conditions: 635 nm fluorescence, higher = more signal
# Torsin-1A-interacting protein 1 (Homo sapiens), sequence (Q5JTV8 whole entry, looked up): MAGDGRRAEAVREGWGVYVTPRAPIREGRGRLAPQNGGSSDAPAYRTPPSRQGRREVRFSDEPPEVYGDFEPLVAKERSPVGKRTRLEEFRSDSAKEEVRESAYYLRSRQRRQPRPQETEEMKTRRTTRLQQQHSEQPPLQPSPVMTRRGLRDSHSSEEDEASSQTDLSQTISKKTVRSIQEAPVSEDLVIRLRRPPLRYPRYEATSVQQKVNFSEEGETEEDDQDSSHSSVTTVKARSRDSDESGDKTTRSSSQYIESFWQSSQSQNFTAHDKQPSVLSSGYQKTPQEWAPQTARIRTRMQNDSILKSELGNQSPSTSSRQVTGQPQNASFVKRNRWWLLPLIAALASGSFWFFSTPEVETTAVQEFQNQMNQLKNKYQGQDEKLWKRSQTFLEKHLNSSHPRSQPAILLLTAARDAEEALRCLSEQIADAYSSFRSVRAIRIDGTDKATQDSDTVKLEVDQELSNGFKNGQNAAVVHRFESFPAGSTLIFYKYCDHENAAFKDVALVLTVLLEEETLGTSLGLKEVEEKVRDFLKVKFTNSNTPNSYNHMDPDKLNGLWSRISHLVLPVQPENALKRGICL
# [10] = target: Alpha-bungarotoxin (Bungarus multicinctus) (UniProt P60615); experiment: compounds binding labelled alpha-BTX control protein – biochemical, small-molecule microarray, Alexa647 label, 635/667 nm fluorescence, artefact control for SMM control protein annotation, profiling panel (AID 1117); conditions: alpha-BTX-A647 binding fluorescence, higher = more signal
# Alpha-bungarotoxin (Bungarus multicinctus), sequence (P60615 whole entry, looked up): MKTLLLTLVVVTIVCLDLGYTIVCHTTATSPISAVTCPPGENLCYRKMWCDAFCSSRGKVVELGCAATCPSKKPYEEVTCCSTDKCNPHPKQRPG
# Albumin (Bos taurus) = Albumin (Bos taurus) (UniProt P02769); experiment: compounds binding labelled BSA control protein – biochemical, small-molecule microarray, Alexa647 label, 635/667 nm fluorescence, artefact control for SMM control protein annotation, profiling panel (AID 1118); conditions: BSA-A647 binding, fluorescence 635 nm, higher = more signal;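 note: score merges 667 nm emission intensity and signal-to-noise per printed compound spot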
# Albumin (Bos taurus), sequence (P02769 whole entry, looked up): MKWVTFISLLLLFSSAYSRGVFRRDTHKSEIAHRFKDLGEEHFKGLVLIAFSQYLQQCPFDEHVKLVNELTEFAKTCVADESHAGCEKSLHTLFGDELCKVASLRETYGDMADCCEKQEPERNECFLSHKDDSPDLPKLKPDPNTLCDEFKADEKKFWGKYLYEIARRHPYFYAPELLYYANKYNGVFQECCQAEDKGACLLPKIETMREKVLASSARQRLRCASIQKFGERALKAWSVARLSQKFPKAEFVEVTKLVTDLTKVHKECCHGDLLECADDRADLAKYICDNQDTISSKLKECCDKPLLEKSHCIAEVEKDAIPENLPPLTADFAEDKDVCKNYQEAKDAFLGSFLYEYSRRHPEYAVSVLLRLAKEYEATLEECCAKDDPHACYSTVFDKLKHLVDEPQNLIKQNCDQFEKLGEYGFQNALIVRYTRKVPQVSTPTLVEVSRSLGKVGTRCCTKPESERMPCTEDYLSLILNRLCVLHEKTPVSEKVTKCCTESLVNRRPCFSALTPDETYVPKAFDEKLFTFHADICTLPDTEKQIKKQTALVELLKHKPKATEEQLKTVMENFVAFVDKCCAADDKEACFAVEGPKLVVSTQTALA
# [11] = probe aXIP binding to arrayed compounds – biochemical, NeuroSMM set, 635/667 nm fluorescence, primary screen (AID 1119); conditions: small-molecule microarray, higher = more signal, called active from +8 up or from −8 down;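 note: probe is the protein aXip251-270 applied at 1 µg/mL to compound-printed slides; binding of probe to printed compounds measured as 667 nm fluorescence plus signal to noise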
# [12] = probe aNOTCH3 binding on compound microarray – biochemical, small-molecule microarray, 635/667 nm fluorescence, primary screen (AID 1120); conditions: higher = more signal;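 note: probe is a biotin-tagged antibody raised against NOTCH3 rather than NOTCH3 protein; score merges spot fluorescence near 667 nm with spot signal to noise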
# [13] = probe aNOTCH2 binding on compound microarray – biochemical, small-molecule microarray, 635/667 nm fluorescence, primary screen (AID 1121); conditions: higher = more signal;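 note: score merges feature fluorescence read at 667 nm with its signal to noise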
# [14] = target: Carbonic anhydrase 2 (Homo sapiens) (UniProt P00918); experiment: compounds binding carbonic anhydrase 2 – biochemical, small-molecule microarray, Alexa647-labelled CAII, profiling panel (AID 1122); conditions: CAII-A647 binding fluorescence, higher = more signal
# [15] = COS7 lysate on small-molecule microarray, probe aHis, 635 nm (AID 1123); conditions: COS7 cell lysate, fluorescence, higher = more signal;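 note: z-score combines 667nm fluorescence intensity with signal-to-noise per printed compound spot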
# [16] = probe aLAP1 signal on lysate-treated microarray – cell lysate, small-molecule microarray, COS7 lysate, primary screen (AID 1124); conditions: probe aLAP1, fluorescence, higher = more signal;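 note: lysate comes from COS7 cells expressing LAP1 and is applied at 0.3 µg/mL; score merges spot fluorescence near 667 nm with signal-to-noise over triplicate slides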
# Sam68 (KHDRBS1) = experiment: compounds binding KHDRBS1 protein – biochemical, small-molecule microarray, 635 nm fluorescence, primary screen (AID 1125); conditions: higher = more signal;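 note: score merges 667 nm channel intensity with signal to noise over triplicate slides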
# [17] = test system: Chordin-like protein 2 (CHRDL2); experiment: compounds binding chordin-like 2 – biochemical, small-molecule microarray, 635 nm fluorescence, primary screen (AID 1126); conditions: fluorescence 635 nm, higher = more signal;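 note: printed compound slides probed with Chrdl2 protein at 4 µg/mL for 1 h at 4 C; score merges 667 nm emission intensity with signal to noise over three replicate slides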
# [18] = target: Concanavalin-A (Canavalia ensiformis) (UniProt P02866); experiment: compounds binding concanavalin A lectin – biochemical, small-molecule microarray, Alexa647 label, 635 nm, artefact control for SMM control protein annotation, primary screen (AID 1127); conditions: ConA-A647 binding fluorescence, higher = more signal;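 note: z combines 667 nm emission intensity with signal-to-noise across three replicate slides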
# Concanavalin-A (Canavalia ensiformis), sequence (P02866 whole entry, looked up): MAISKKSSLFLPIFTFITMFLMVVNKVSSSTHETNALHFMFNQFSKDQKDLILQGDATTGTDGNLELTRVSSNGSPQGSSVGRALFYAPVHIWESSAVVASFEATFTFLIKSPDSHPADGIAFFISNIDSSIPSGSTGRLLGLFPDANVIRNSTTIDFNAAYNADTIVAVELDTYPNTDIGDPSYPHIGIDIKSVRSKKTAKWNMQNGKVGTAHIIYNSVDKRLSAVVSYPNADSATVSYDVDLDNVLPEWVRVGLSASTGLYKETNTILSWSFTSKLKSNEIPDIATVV
SMILES,composite z-score [1],z-score [2],composite z-score [3],composite z-score [4],composite z-score [5],composite z-score [6],composite z-score [7],composite z-score [8],composite z-score [9],composite z-score [10],composite z-score (Albumin (Bos taurus)),composite Z-score [11],composite z-score [12],composite z-score [13],composite z-score [14],composite z-score [15],composite z-score [16],composite z-score (Sam68 (KHDRBS1)),composite z-score [17],composite z-score [18]
COC(=O)C(CC#Cc1ccc2c(c1)[C@]1(C(=O)N2)[C@H](C(=O)N2CCc3cc(OC)c(OC)cc3C2)[C@H]2C(=O)O[C@H](c3ccccc3)[C@H](c3ccccc3)N2[C@@H]1c1ccc(O)cc1)C(=O)OC,1.27,-1.06,1.35,1.35,0.537,-0.0303,0.529,-0.491,0.908,1.12,-1.1,-0.0536 (inactive),0.233,0.0273,0.326,1.64,-0.137,1.29,1.25,1.16
O=c1c2ccc(Br)cc2nc(-c2ccccc2)n1Cc1cccc(O)c1,-0.128,-0.153,0.194,2.32,0.756,0.0438,-0.305,-0.218,2.51,1.8,0.757,0.906 (inactive),0.103,0.138,0.711,1.46,1.3,0.772,0.182,0.988
COC(=O)[C@@]1(Cc2ccc(OC)cc2)[C@H]2c3cc(C(=O)N4CCCC4)n(Cc4ccc(C)o4)c3C[C@H]2CN1C(=O)c1ccccc1,1.2,-3.68,-0.242,0.493,0.0918,0.457,0.444,-0.504,0.762,0.287,0.963,-0.282 (inactive),0.74,0.0489,0.614,1.23,0.0793,0.762,-0.425,0.88
COC(=O)C(CC#Cc1ccc2c(c1)[C@]1(C(=O)N2)[C@H](c2ccc(O)cc2)N2[C@H](c3ccccc3)[C@H](c3ccccc3)OC(=O)[C@H]2[C@@H]1C(N)=O)C(=O)OC,-0.863,-0.32,-0.91,-1.27,0.842,-0.202,-0.352,-0.263,-0.931,-1.83,-0.999,-0.421 (inactive),-0.256,-0.118,-0.669,-0.43,-0.404,-1.43,-2.25,-1.3
COC(=O)[C@@]1(Cc2ccc(OC)cc2)[C@H]2c3cc(C(=O)N(C)C)n(CCF)c3C[C@H]2CN1C(=O)c1ccccc1,0.528,-1.83,0.216,2.13,1.02,0.027,0.675,1.82,1.01,1.79,1.01,1.22 (inactive),0.292,-0.0015,0.793,2.96,0.721,1.32,-0.499,1.21
COc1ccc(C(=O)Nc2ccc(CN3C(=O)[C@]4(O[C@H](CCn5cc([C@H](O)c6ccccc6)nn5)[C@@H]([Si](C)(C)c5ccc(OC)cc5)[C@@H]4C)c4ccccc43)cc2)cc1,0.237,-4.97,-0.48,-0.0217,0.187,0.158,-0.453,0.0771,0.706,1.14,0.109,0.0958 (inactive),0.0026,-0.132,0.52,0.891,-0.127,0.619,-0.313,-0.0974
C=C(COC)C(=O)CC[C@H](OC(=O)c1ccccc1-c1ccccc1C(=O)O)c1ccc(CO)o1,0.544,-0.115,0.27,-0.271,-0.564,-0.128,-0.0553,-0.137,0.77,0.239,-0.701,0.403 (inactive),-0.203,-0.14,0.365,-0.264,0.134,0.807,0.55,0.332
C=CCOC(=O)[C@@H]1[C@H]2C(=O)O[C@H](c3ccccc3)[C@H](c3ccccc3)N2[C@H](c2ccc(OCCOC(=O)[C@@H]3C[C@@H]4C(=O)N5CCC[C@H]5C(=O)N4[C@@H]3c3cccc(OCCO)c3)cc2)[C@@]12C(=O)Nc1ccc(I)cc12,1.31,-1.01,0.56,1.25,-0.141,-0.0718,-0.264,-0.342,0.972,1.11,0.226,-0.244 (inactive),-0.055,-0.101,0.0553,1.34,0.167,1.29,1,1.14
CC(=O)NCCCC[C@@H]1NC(=O)[C@@H]2C[C@H](C(=O)NCCCC[N+](C)(C)C)[C@H](c3cccc(OCCO)c3)N2C1=O,0.193,-0.703,0.0711,0.601,0.0189,-0.122,-0.0643,-0.314,0.714,-0.08,-0.134,0.0725 (inactive),0.0426,-0.125,0.799,0.661,0.331,-1.33,0.349,-0.0028
CC(C)=CCCC(C)=CC(O)C1C=CC2C(=O)N(c3ccccc3)C(=O)C2N1Nc1ccc([N+](=O)[O-])cc1 (stereo not given),1.42,-0.135,-0.183,1.78,0.512,-0.0194,0.0952,1.71,1.08,0.972,1.01,0.649 (inactive),0.155,-0.0697,0.856,2.77,0.167,1.35,-1,1.14
COC(=O)[C@@]1(Cc2ccccc2)[C@H]2c3cc(C(=O)N4CCCC4)n(Cc4ccccc4)c3C[C@H]2CN1C(=O)c1ccccc1,1.45,-2.45,-0.347,1.42,0.168,0.0362,0.356,1.48,0.55,0.401,0.76,0.689 (inactive),0.591,0.302,0.637,2.36,-0.0361,0.5,-0.883,0.914
